# About 900 (1.7%) of roughly 53,000 compounds showed an effect of 50% or more. Many of the other results were omitted from the sample, so strong results are more common in it than they were.
# Test system: Mycobacterium tuberculosis
# Test: Cornell - Phenotypic assay to identify agents that inhibit growth of Mycobacterium tuberculosis
# Assay type: functional
# Set-up: scale not given: direction of the effect not stated beside the values
# Conditions: 10 mM as filed; unlikely as a test dose
row,Structure (SMILES),Percent Effect [%]
1,CC(O)CNc1nc(-c2cccnc2)nc2c1CCC2 (stereo not drawn),12.92
2,CC(OCC1CC1)C(=O)Nc1nccn1Cc1ccccc1 (stereo not drawn),51.13
3,CN1CCOC(CNCc2cnc(C(C)(C)C)s2)C1 (stereo not drawn),18.35
4,COc1cccc(CC2CCCN2Cc2nccn2C)c1 (stereo not drawn),13.47
5,CC(Cn1cncn1)NCc1csc2c1CCCC2 (stereo not drawn),6.492
6,O=C(c1cscn1)N1CC[C@H]2[C@@H]1CCC(=O)N2c1ccccc1,102.6
7,COCCN1C[C@H]2CCN(C(=O)c3cc(C)on3)CC[C@H]2S1(=O)=O,-32.34
8,O=C(c1cccs1)N1CCC2(CC1)CN(c1ccsc1)C(=O)CO2,16.06
9,NC(=O)c1c(-c2ccc(Cl)cc2)csc1NC(=O)CCC(=O)O,-1.119
10,Cc1cc(C)n(C2CN(Cc3noc(-c4ccccc4)n3)C2)n1,16.77
11,COc1ccc(OC)c(C2CCN(CC(C)(C)N3CCOCC3)C2)c1 (stereo not drawn),-53.82
12,Cc1cnn(CCNCc2ccc(OCc3ccncc3)cc2)c1,-5.152
13,CC[C@H]1N(CC2CCC2)CCC[C@]12CCC(=O)N2Cc1ccncc1.O=C(O)C(F)(F)F.O=C(O)C(F)(F)F,23.16
14,CN(C)CCN1C(=O)CCC12CCN(C(=O)c1cccnc1)CC2.O=C(O)C(F)(F)F.O=C(O)C(F)(F)F,1.557
15,CC(C(=O)Nc1ccccc1Sc1ccccc1)S(C)(=O)=O (stereo not drawn),13.38
16,Cc1cc(C(=O)N2CC[C@@H]3CN(C)S(=O)(=O)[C@@H]3CC2)no1,25.4
17,CCCN(CCC)c1nc(N)nc(-c2cc(Cl)ccc2OC)n1,61.82
18,COCc1nc2cc(NCc3ccncc3)ccc2o1,39.69
19,CC(=O)NCC(=O)N1Cc2nccn2CC(Cn2cccn2)C1 (stereo not drawn),8.126
20,Cc1cn2c(n1)CCC(NC(=O)CCOc1ccccc1F)C2 (stereo not drawn),-34.23
21,Cn1c(CCN2CCN(CCc3ccccc3)CC2)nc2ccccc21,76.94
22,COCC(O)CN(C)C(=O)NCc1ccc(-c2ccn[nH]2)cc1 (stereo not drawn),-4.972
23,CCCNc1ccc(C(=O)NCCc2cccc(Cl)c2)cn1,-5.958
24,O=C(O)C(F)(F)F.O=C([C@H]1C[C@H]2OCC[C@H]2N(Cc2ccccn2)C1)N1CCCCO1,-19.88
25,Cc1ccc(-c2nc(CN3CCC(N4CCNC4=O)CC3)co2)cc1,0.5995
26,CNS(=O)(=O)c1ccc(C(=O)NC2CCOc3ccccc32)o1 (stereo not drawn),7.684

row,Structure (SMILES),Percent Effect [%]
1,CC(C)n1ccc(-c2cc(C(=O)N3CCCC3)c3ccccn23)n1,40.75
2,Cc1nc(C)c(C(=O)N2CCc3cc(F)ccc3C2C)o1 (stereo not drawn),-6.74
3,COCC(=O)N1CCc2ncc(Cn3cncn3)n2CC1,12.01
4,Cn1nccc1-c1cccc(CC2CCN(S(C)(=O)=O)C2)n1 (stereo not drawn),50.09
5,CN(C)S(=O)(=O)N1CCOC(c2cccc(-c3cncnc3)n2)C1 (stereo not drawn),50.13
6,Cc1csc(Nc2cc(C3CN(c4ccncn4)C3)nc(C)n2)n1,23.54
7,NC(=O)c1ccc(NC(=O)N2CCN(c3cccs3)CC2)c(F)c1,54.78
8,COCCN(C)C(C(=O)O)c1ccc2ccccc2c1 (stereo not drawn),-16.36
9,Cc1cc2ccccc2n1CCC(=O)N1CCC[C@H]1C(N)=O,9.96
10,CCCNC(=O)NC(=O)CNC(C)(C)c1ccc2c(c1)OCCO2,101.9
11,COc1ccccc1NC(=O)c1cnc(C2CCN(C(C)=O)C2)nc1C (stereo not drawn),26.28
12,O=C(O)C(F)(F)F.O=C(O)C(F)(F)F.c1cncc(-c2ccc3c(c2)CCC32CCN(Cc3ccco3)CC2)c1,82.31
13,COCc1nn(Cc2ccc(Br)s2)c(=O)o1,6.613
14,Nc1nc2nc(C3CCN(C(=O)c4cscn4)C3)ccc2s1 (stereo not drawn),-97.96
15,O=C(Cc1noc2ccccc12)N1CCCC1c1noc(C2CC2)n1 (stereo not drawn),0.3643
16,Cc1[nH]ncc1CCCNC(=O)Nc1ccc(F)cc1,-28.46
17,CC(C)n1nccc1NC(=O)CN1CCc2sccc2C1,2.695
18,Cc1cc(N2CCCC2Cn2nc(C)cc2C)n2ncnc2n1 (stereo not drawn),-13.82
19,CN(C)CCN1CC(C(=O)N(C)Cc2cc3cc(F)ccc3[nH]2)CC1=O (stereo not drawn),29.76
20,Cc1cc(N2CCC(O)(CN(C)C(=O)CCN)C2)c2cnccc2n1 (stereo not drawn),27.99
21,c1cc(CNCC2CNc3ccnn3C2)cc(OC2CCCCC2)n1 (stereo not drawn),-14.29
22,Cn1cc(CN2CCc3nc4sccc4c(=O)n3CC2)cn1,-10.08
23,Nc1nnc(CCNC(=O)c2cccc(C3CCCNC3)c2)s1 (stereo not drawn),4.454
24,CC(=O)c1c(C)nn(CC(=O)Nc2ccc(Br)cc2)c1C,109.5
25,CC(C)CCc1n[nH]c(C(=O)O)c1Br,50.18
26,CN(Cc1cccc(F)c1)C(=O)CN1CCCC1CCc1ccccc1 (stereo not drawn),61.93

row,Structure (SMILES),Percent Effect [%]
1,CC(C)N(Cc1ccc(Cl)c(Cl)c1)C(=O)CCn1cncn1,29.65
2,O=C(c1cnco1)N1CCC(Cc2cccc3ncccc23)CC1,-21.16
3,COc1cccc(CN(Cc2ccco2)Cc2[nH]cnc2C)c1.O=C(O)CC(O)(CC(=O)O)C(=O)O,-15.02
4,Nc1cccnc1N1CCN(c2ccccc2)CC1,11.1
5,Cc1cccc(=O)n1CCC(=O)N1CC[C@@](O)(C2CCC2)[C@H](C)C1,13.12
6,Fc1ccc(NCc2ncc[nH]2)cc1Br,55.27
7,Cc1nc(CCNC2CCN(Cc3ccccc3)C2)sc1C (stereo not drawn),2.096
8,CS(=O)(=O)N1CCCCC1c1ccc(Nc2cnccn2)nc1 (stereo not drawn),21.12
9,Cc1ncsc1CN1C[C@@H]2COC[C@]2(C(=O)NCc2ccccn2)C1.O=C(O)C(F)(F)F.O=C(O)C(F)(F)F,34.64
10,CC(=O)N1CCCC(c2ccnc(N(C)C)n2)C1 (stereo not drawn),-19.51
11,Cc1nc(NCc2cccc(F)c2)cc(C2CCNCC2)n1.Cl,-9.727
12,COCCC1COC2(CCN(C(=O)c3ccncc3)CC2)C1.O=C(O)C(F)(F)F (stereo not drawn),-13.79
13,CS(=O)(=O)N[C@@H]1CN(C(=O)c2ccccn2)[C@@H]2CCCO[C@@H]21.O=C(O)C(F)(F)F,24.81
14,CC(C)c1ncc(CN2CCOC(C(=O)Nc3ccccc3)C2)cn1 (stereo not drawn),-3.657
15,COc1ccc(CN(Cc2ccco2)Cc2[nH]cnc2C)c(OC)c1.O=C(O)CC(O)(CC(=O)O)C(=O)O,39.21
16,O=C(C1CCOCC1)N1CCC(O)(Cn2ccc3ccncc32)CC1,-3.808
17,CNc1nc2c(s1)C(c1ccc(F)cc1Cl)CC(=O)N2 (stereo not drawn),32.27
18,COc1ccc(N(C(=O)c2ccccn2)C(C)C)cc1F,9.62
19,COc1ccc2c3c1CN(C(=O)N(C)C)CC3=CC(C)(C)CO2,89.58
20,CCOc1ccccc1CCC(=O)Nc1c(C)nn(C)c1C,-20.08
21,COc1ccc(-c2cnc(N)nc2C2CCCNC2)cc1.Cl (stereo not drawn),57.74
22,Cc1ccccc1CCCN1CCS(=O)(=O)CC1C (stereo not drawn),46.6
23,COc1ccccc1CNCc1nn(-c2ccccc2)c2c1CCC2,75.02
24,Cc1nn2c(N3CCC(O)C3)cc(-c3ccccc3)nc2c1C (stereo not drawn),16.78
25,COc1c(CC2CC(CO)=NO2)c(Br)c2c(c1OC)OCO2 (stereo not drawn),-3.025
26,COc1ccc(C2CN(c3cc(C)ncn3)CCN2C(C)=O)cc1 (stereo not drawn),-53.77

row,Structure (SMILES),Percent Effect [%]
1,CC1c2ncc(COCC3CC3)n2CCN1C(=O)c1ccn(C)n1 (stereo not drawn),14.69
2,CC(C)C(NC(=O)N1CCN(c2ccc(Cl)cc2)CC1)C(=O)NC1CC1 (stereo not drawn),93.48
3,CCc1sc(-c2nnc(CNC(C)Cn3cc(C)cn3)o2)cc1C (stereo not drawn),15.55
4,Cn1ncc2c(NCCC34CCCN3CCC4)nc(C3CCCC3)nc21,10.87
5,Cc1cc(C)n(CC(=O)N2CCCCC2CCN2CCCC2=O)c(=O)n1 (stereo not drawn),8.917
6,CNc1cc(CCNC(=O)c2cccnc2)nc(-c2ccncc2)n1,-1.38
7,CCS(=O)(=O)Nc1ccn(Cc2ccc(F)cc2Cl)n1,28.06
8,CCS(=O)(=O)Nc1cnn(Cc2cccc(Cl)c2)c1,-14.58
9,Fc1ccc(Sc2ccccc2CNC2=NCCN2)cc1.I,18.51
10,CN(C)CC(=O)N1CCC2(CCc3cc(-c4cccnc4)ccc32)CC1.O=C(O)C(F)(F)F.O=C(O)C(F)(F)F,11.92
11,Cn1cc(CN2CCCCC2c2ccc(-c3cccc(Cl)c3)nc2)cn1 (stereo not drawn),30.06
12,CCOCCC1(CNC(=O)c2ccncc2)CCC1,19.62
13,O[C@@H]1C[C@H]2CN(Cc3ccsc3)[C@@H](Cc3ccccc3)CN2C1,57.45
14,CC(C)(C)n1ncc2c(=O)[nH]c(N3CCN(CC(F)F)CC3)nc21,62.42
15,Cc1nn(C)c(N(C)C)c1CNCc1nnc2n1CCCCC2.Cl,67.58
16,Cc1ncc2c(n1)C1(CCN(C(=O)C(C)C)CC1)OCC2.Cl,54.97
17,CC(C)CN1CCC(c2nc3ccc(NC(C)C)cn3n2)CC1.O=C(O)C(F)(F)F.O=C(O)C(F)(F)F,2.767
18,COc1ccc(CNc2ncc(-c3cc(C)no3)c(C(C)C)n2)cc1,36.58
19,COCCCSc1ccc(NCc2scnc2C)cc1,22.43
20,Cc1cnn(C2CN(Cc3nc(-c4ccsc4)no3)C2)c1,18.79
21,CC1CCCN(C(=O)c2cc(-c3ccco3)cs2)C1 (stereo not drawn),33.45
22,Cc1nn(C)c2c(NCc3ccncc3)nc(C3CC3)nc12,-8.977
23,COc1ccccc1CN(Cc1cccs1)S(=O)(=O)N(C)C(C)C,41.56
24,Cc1cs/c(=N\C(=O)Cn2nc(N3CCOCC3)ccc2=O)[nH]1,32.69
25,Cc1ccccc1CN1C[C@@H](C(=O)N2CCCCO2)C[C@H]2OCC[C@H]21.O=C(O)C(F)(F)F,19.61

# From ChEMBL document CHEMBL3988442, “University of Dundee, Small-Polar-MMV Screening Library” (2021)
